# This is a sample that favours compounds with a hit; in the whole collection about 3.8% have one here.
# ATXN viability = Viability Counterscreen for Primary qHTS for Inhibitors of ATXN expression. S2 cells (HEK-293 line with an ATXN2-luciferase reporter) viability, CellTiter-Fluor protease fluorescence, 24 h. Potency, µM (titrated, usually from 56.7 µM), usual class: cytotoxic. 400,000 tested, 0.49% active; note: nearly all actives have a fitted effect of over 40% in size
# HepG2 tox = qHTS for Inhibitors of TGF-b: Cytotox Counterscreen; 410,000 tested, 0.76% active; Potency, µM (highest dose often 46.1 µM), for inactives: at the highest dose activity change, negative = cytotoxicity, actives largely listed as cytotoxic; HepG2 CAGA-GFP viability, ATP luminescence, 18 h
#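 HepG2 CAGA-GFP cells (1000/well, DMEM with 1% FBS) received compound, then TGF-beta at 500 pg/mL final, and were incubated 18 hours at 37 degrees C. Viability was read by CellTiter-Glo luminescence. Media-only wells were set as complete cell-killing and DMSO as no toxicity.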
# Nrf2 block = Nrf2 qHTS screen for inhibitors | A549 ARE-Fluc reporter, luciferase luminescence, 18-24 h | Potency, µM (titrated, usually from 46 µM), without a hit: at the highest dose activity change, negative = inhibition, most hits filed as inhibitors | 360,000 tested, 2.1% active | AID 504444, 2011; note: % is set by controls: 0 for no effect and ±100 for the full control effect; nearly all actives have a fitted effect of over 60% in size
#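 Nrf2 activity is the BugLite luminescence, read 15 min after reagent at room temperature, following CellTiter-Fluor cytotoxicity readout (30 min, 37C). Compound titrations were applied for 18-24 h to 5000 A549 ARE_Fluc cells/well in 5% FBS OPTI-MEM.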
# TGFb inhibitor = qHTS for Inhibitors of TGF-b. AID 588855, 2011. HepG2 CAGA-GFP TGF-b/SMAD3 reporter, GFP fluorescence, 18 h; TGF-beta stimulated, 500 pg/mL final. Potency, µM (highest dose often 46.1 µM), for inactives: top-dose activity, negative = inhibition, actives largely listed as inhibitors. 410,000 tested, 1.2% active; note: % is set by controls: 0 for no effect and ±100 for the full control effect; nearly all actives have a fitted effect of over 65% in size
#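 Using HEPG2 CAGA-GFP reporter cells at 1000 cells/well, we pinned test compounds, stimulated with recombinant TGF-beta (500 pg/mL final) and measured total well GFP after 18 h.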
# A549 tox = Nrf2 qHTS screen for inhibitors: counterscreen for cytotoxicity; A549 ARE-Fluc cells, CellTiter-Fluor viability, 18-24 h; 390,000 tested, 0.16% active; Potency, µM (series often up to 46 µM), without a hit: at the highest dose activity change, negative = cytotoxicity, usual class: inhibitors; AID 504648, 2011; note: % is set by controls: 0 for no effect and ±100 for the full control effect
#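 A549 ARE-Fluc cells in 5% FBS OPTI-MEM, 5000 cells/well, rested 2 h then exposed to compounds in concentration-response for 18-24 h at 37 °C. Viability by CellTiter-Fluor fluorescence (Ex 405/Em 525) after 30 min; luciferase luminescence (BugLite, 15 min, RT) read afterwards.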
# ATXN2 expr inh = Primary qHTS for Inhibitors of ATXN expression | HEK-293 ATXN2-luciferase reporter, luminescence, 24 h | Potency, µM (top dose mostly 57 µM), without a hit: top-dose activity change, negative = inhibition, most hits filed as inhibitors | 360,000 tested, 0.72% active | AID 1745845, 2022; note: % is set by controls: 0 for no effect and ±100 for the full control effect; nearly all actives have a fitted effect of over 55% in size
#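 qHTS (up to 57 uM final) was run with 24 h compound exposure of reporter cells at 37 °C. Each well was multiplexed: SteadyGlo luminescence measured ATXN2-luciferase expression after a fluorogenic Gly-Phe-AFC viability readout (25 uM final).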
# The depositor's hits bear a star; i = inactive; ? = inconclusive; . = no result shown; ! = not active in a repeat; [ ] = remark or other dose. Calls come from the whole dose curve; as a rule, active = well fitted curve in the direction sought with a large enough effect; inconclusive = small, poorly fitted or top-dose-only effect, or another doubt; inactive = no such curve, though single readings can be large; an effect the other way counts as inactive or inconclusive. Potency is the fitted concentration of half-maximal effect.
SMILES,ATXN viability,HepG2 tox,Nrf2 block,TGFb inhibitor,A549 tox,ATXN2 expr inh
C=C(C)COc1ccc(-c2[nH]ncc2-c2ccc(Br)cc2)c(O)c1,?,-115%,9%,20µM*,7%,?
CNC(=S)NNC(=O)c1sc2cc(C(F)(F)F)cnc2c1-c1cccnc1,i,-4%,-12%,-8%,4%,4%
O=C1NC[C@@H](CCCCN2CCN(CCC3CCCCC3)C(=O)C2=O)N(CC2CCCCC2)C1=O,i,.,.,.,.,-4%
CNc1snc(C)c1C(=O)OC(C)C(=O)c1ccc(F)cc1 (stereo unspecified),i,-11%,21µM*,3%,-5%,-18%
Cc1ccc2nc(Cl)c3cc(C(=O)NCCCN4CCC(C)CC4)sc3c2c1,.,2%,1%,-6%,7%,.
O=C(C1=NNCC1c1ccccc1)C1CO1 (stereo unspecified),i,-21%,1%,-6%,7%,5%
CN(C)c1ccc(N=Nc2nccs2)cc1,10µM*,-19%,.,-4%,.,.
Cc1ccc(C)c(N2CCN(C(=O)c3noc4c3CCCCC4)CC2)c1,.,-27%,?,13µM*,-5%,.
CN(Cc1nccn1C)C(=O)c1cc(COc2ccc3ncccc3c2)on1,i,-7%,21µM*,-1%,-7%,-18%
CC1(C(=O)NS(=O)(=O)c2ccc(Cl)cc2)CCN1C(=O)C1(c2ccc(Cl)cc2)CCC1 (stereo unspecified),i,-31%,.,-21%,.,-10%
NS(=O)(=O)c1ccc(CCNc2nc3c(-c4cccc(F)c4)nnn3c3ccc(Cl)cc23)cc1,i,8.9µM*,?,?,9%,0%
CSc1ccc(/C=N/n2c(C)cc(C)cc2=O)cc1,i,6%,26%,-7%,0%,21%
CCC(=O)Nc1ccc(C(=O)OCC(=O)c2ccc(C)c([N+](=O)[O-])c2)cc1,i,-7%,7.3µM*,-13%,.,10%
CCOC(=O)Cn1nc(N2CCN(c3ccc(F)cc3)CC2)ccc1=O,?,-43%,0%,?,-2%,-14%
COc1ccc(CCNC(=O)c2ccc3c(c2)N(Cc2ccc(F)cc2)C(=O)CS3)cc1OC,.,-4%,.,?,-13%,.
O=C(/C=C/c1ccccc1)c1ccccc1,i,-70%,-4%,?,-9%,18%
O=C(CSc1ccc(-c2cccs2)nn1)Nc1cccc(F)c1,.,-25%,21µM*,?,0%,.
Cc1snc(S(=O)(=O)/C(C#N)=N/Nc2ccc(C(F)(F)F)cc2)c1C#N,i,-32%,-19%,10µM*,?,-9%
CCc1ccc(NC(=S)NC2CCN(Cc3ccccc3)CC2)cc1,?,-54%,19%,?,-4%,-25%
CC(C)Cn1nc(NC(=O)c2ccco2)c2cc3ccccc3nc21,i,20%,16µM*,8%,20%,0%
COc1ccc(OC)c(CCNC(=O)Cn2nc(C)c3c(C)n(-c4ccc(C)cc4)nc3c2=O)c1,i,-18%,10µM*,?,-15%,-34%
Cc1cc2c(cc1C)N[C@]1(C[C@H]3CCCC(=O)N4CC[C@@H](C1)[C@@H]34)C(=NC(C)(C)CC(C)(C)C)N2,?,10µM*!,2%,?,-16%,-16%
COc1ccccc1NC(=O)Cc1nnc(SCC(=O)NC2=NCCS2)n1C,i,1%,23%,24%,10%,15%
O=[N+]([O-])c1cc(-c2ncccn2)c([N+](=O)[O-])s1,.,-96%,-5%,11µM*,-22%,?
CCCOC(=O)C(C)n1nnc2sc(-c3ccccc3)cc2c1=O (stereo unspecified),i,0%,21µM*,?,-2%,5%
SMILES,ATXN viability,HepG2 tox,Nrf2 block,TGFb inhibitor,A549 tox,ATXN2 expr inh
Cc1cc2nc(-c3ccc[nH]c3=O)[nH]c2cc1C,.,0.89µM*,12µM*,?,6%,.
COc1ccccc1NC(=O)CSc1nnc2c3ccccc3n(C(C)C)c2n1,.,-22%,18µM*,-3%,?,.
COc1ccc(CC(=O)Nc2cccc(Cl)c2C)cc1S(=O)(=O)N1CCOCC1,i,-7%,12%,13%,7%,9%
Cc1ccc(N(C)C(=O)c2cc(S(=O)(=O)N3CCCC3)cn2C)cc1,i,-13%,4%,?,3%,-26%
Cc1cc(C(=O)CSc2nn3c(=O)c(C(C)(C)C)nnc3s2)c(C)n1C,i,1%,2%,-1%,4%,-4%[11.3 µM]
CCC1CSC(Nc2ccc(C(=O)/C=C/c3ccc(Oc4ccccc4)cc3)cc2)=N1 (stereo unspecified),?,-64%,?,?,-17%,?
COc1ccc(Cl)cc1C(=O)NNC(=S)NC(=O)c1cc(-c2ccccc2)nc2ccccc12,i,-30%,?,22%,-7%,-10%
Cc1ccc(CN(Cc2cc3cc4c(cc3[nH]c2=O)OCCO4)Cc2nnnn2Cc2ccco2)cc1,?,-31%,26µM*,-16%,?,?
NS(=O)(=O)c1ccc(S(=O)(=O)N2CCCC(c3ccccc3)C2)cc1 (stereo unspecified),i,3%,.,-12%,.,.
Cc1ccc(/C=N/N(C)S(=O)(=O)c2ccc(C)cc2)cc1,i,-5%,26µM*,-26%,-1%,-23%
